Bioassay records (PubChem BioAssay)
A selection: hits, their analogues and other compounds. The true share with any hit is near 7.8%.
Shh pathway inh = Hedgehog pathway signaling inhibitors, primary screen, luminescence, Shh-LIGHT2 cells, Gli-luciferase; inhibition, % (test concentration not listed); hit rate 2.1% among 22,000; Shh-LIGHT2 Gli-luciferase reporter, 30 h;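 active = mean inhibition across valid replicates above about 65%, limit read from the data; inconclusive = mean under the limit, yet half or more replicates past it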;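 also: pathway switched on by Shh-conditioned medium diluted 1 in 25 in low serum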
NOMO-1 viab = NOMO-1 AML cell viability reduction, primary screen, STK33 inhibitor project, CellTiter-Glo luminescence. AID 2330, 2010. hit rate 7.5% among 37,000. NOMO-1 AML viability, 72 h. inhibition, % (test concentration not listed); in the data active = inhibition above about 80%; inconclusive = no clear call, values can overlap the other calls
MITF inh = inhibitors of MITF, primary screen, MITF inhibitor project, cell-based, luminescence | TRPM1 promoter luciferase, 24 h | hit rate 0.28% among 37,000 | inhibition, % (no concentration beside the values) | AID 2240, 2010; in the data active = inhibition above about 85%; inconclusive = no clear call, values can overlap the other calls; inactive = below about 68%;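 also: human melanocyte line stably carrying TRPM1 promoter luciferase reporter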
Large screens that a line does not name were inactive.

Cc1noc(C)c1NC(=O)Nc1ccc2c(c1)CC(=O)N([C@@H](C)CO)C[C@H](C)[C@@H](CN(C)Cc1ccncc1)O2	none
C[C@H]1CN([C@@H](C)CO)C(=O)c2cc(NC(=O)Nc3ccc(F)cc3)ccc2O[C@@H]1CN(C)Cc1ccc(Cl)c(Cl)c1	none
CC(C)C1NC(=O)/C(=C/c2cnc[nH]2)NC1=O (configuration not stated)	none (no result: NOMO-1 viab, MITF inh)
COc1ccc(S(=O)(=O)Nc2ccc3c(c2)C(=O)N([C@H](C)CO)C[C@@H](C)[C@H](CN(C)CC2CCCCC2)O3)cc1	none (no result: Shh pathway inh)
C[C@@H]1CCCCO[C@H](CN(C)C(=O)Nc2ccc(C(F)(F)F)cc2)[C@@H](C)CN([C@H](C)CO)C(=O)c2cc(NS(=O)(=O)c3ccc(F)cc3)ccc2O1	none
COc1ccc(NC(=O)Nc2ccc3c(c2)C(=O)N([C@@H](C)CO)C[C@H](C)[C@@H](CN(C)Cc2ccc(Oc4ccccc4)cc2)O3)cc1	none
C[C@H](CO)N1C[C@H](C)[C@@H](CN(C)Cc2ccc(-c3ccccc3)cc2)Oc2ccc(NC(=O)Nc3ccc(F)cc3)cc2C1=O	none (no result: Shh pathway inh)
Cc1nnc(SCc2cc(=O)[nH]c(=S)[nH]2)s1	none (no result: Shh pathway inh)
COc1ccccc1CCNC(=O)c1cc(-c2ccccn2)nc2c(C)c(Cl)ccc12	NOMO-1 viab 101 (no result: Shh pathway inh)
C[C@@H]1CN([C@H](C)CO)C(=O)c2cc(NC(=O)Nc3ccc(C(F)(F)F)cc3)ccc2O[C@H]1CN(C)Cc1ccncc1	none (no result: Shh pathway inh)
CCOc1ccccc1OCC(=O)Nc1sc2c(c1C#N)CCC(C)C2 (configuration not stated)	none (no result: Shh pathway inh)
CC[n+]1c(C=C2C=C(C)CC(C)(C)C2)oc2ccccc21	NOMO-1 viab 115 (no result: Shh pathway inh)
C[C@H]1CN([C@@H](C)CO)C(=O)c2cc(NC(=O)C3CCCCC3)ccc2O[C@H]1CN(C)Cc1ccncc1	NOMO-1 viab 97 (no result: Shh pathway inh)
COc1ccc(NC(=O)Nc2ccc3c(c2)C(=O)N([C@@H](C)CO)C[C@H](C)[C@H](CN(C)Cc2ccc4c(c2)OCO4)O3)cc1	NOMO-1 viab 98.0
CN(C)CCCNc1ncnc2c1sc1nc(N3CCOCC3)c3c(c12)CCC3	NOMO-1 viab 97.8 (no result: Shh pathway inh)
COc1ccc(S(=O)(=O)Nc2ccc3c(c2)C(=O)N([C@@H](C)CO)C[C@@H](C)[C@H](CN(C)C(=O)NC(C)C)O3)cc1	none
N#CC1CN(CCc2ccccc2)CN(CCc2ccccc2)C1	Shh pathway inh 68.6, NOMO-1 viab 111.4
COc1ccc(S(=O)(=O)Nc2cccc3c2O[C@H](CN(C)Cc2ccc(Oc4ccccc4)cc2)[C@@H](C)CN([C@H](C)CO)C3=O)cc1	none
CC(=O)Oc1c(I)c(=O)n(C)c2ccccc12	NOMO-1 viab 121
C[C@H](CO)N1C[C@H](C)[C@H](CN(C)S(=O)(=O)c2cccs2)Oc2c(NC(=O)Nc3ccc(C(F)(F)F)cc3)cccc2C1=O	NOMO-1 viab 92.0
C[C@H](CO)N1C[C@H](C)[C@H](CN(C)Cc2ccc(C(F)(F)F)cc2)Oc2c(NS(=O)(=O)c3ccc(F)cc3)cccc2C1=O	none
CC1CCCC2OC2C(=O)c2c(O)cc(O)cc2CC(=O)O1 (configuration not stated)	none
C[C@H](CO)N1C[C@H](C)[C@@H](CN(C)Cc2ccc(C(=O)Nc3ccccc3N)cc2)Oc2c(NS(=O)(=O)c3ccccc3)cccc2C1=O	none (no result: Shh pathway inh)
Clc1ccc(Sc2cn[nH]c2-c2ccc3c(c2)OCCO3)cc1	Shh pathway inh 78.7, NOMO-1 viab inconclusive
C[C@H](CO)N1C[C@H](C)[C@H](CN(C)C(=O)Nc2ccc(C(F)(F)F)cc2)Oc2ccc(NS(=O)(=O)c3ccccc3)cc2C1=O	none (no result: Shh pathway inh)
C=C(CO)C(=O)O[C@H]1C[C@@]2(C)OC(=O)/C(=C/C)[C@@]23CC[C@@](C)(O)CC(=O)[C@@]1(C(=C)C(=O)OC)O3	none (no result: NOMO-1 viab, MITF inh)
COc1ccc(S(=O)(=O)Nc2c(C)nc3nc[nH]n3c2=O)cc1	none (no result: Shh pathway inh)
C[C@H](CO)N1C[C@H](C)[C@H](CN(C)S(=O)(=O)c2cccs2)Oc2ccc(N(C)C)cc2C1=O	none
C[C@@H]1CN([C@@H](C)CO)C(=O)c2cc(NC(=O)Nc3ccc(F)cc3)ccc2O[C@H]1CN(C)Cc1ccc(-c2ccccc2)cc1	NOMO-1 viab 128
COc1cc(CN(C)Cc2cccc3ccccc23)c([N+](=O)[O-])cc1OC	none (no result: Shh pathway inh)
CCCCC(=O)O[C@H]1CCC2C3CCc4cc(O)ccc4C3CC[C@@]21C (some centres not stated)	none
CS(=O)(=O)N(CC(=O)Nc1cccc(Cl)c1Cl)c1cc(C(F)(F)F)ccc1Cl	none (no result: Shh pathway inh)
CCn1c(SCC(=O)Nc2cc(Cl)c(Cl)cc2Cl)nnc1-c1cccc(C)c1	none (no result: Shh pathway inh)
C[C@@H]1CCCCO[C@H](CN(C)C)[C@@H](C)CN([C@H](C)CO)C(=O)c2cc(NS(=O)(=O)c3ccccc3)ccc2O1	none
COc1ccc(S(=O)(=O)N(C)CC(=O)NC2CC2)cc1	none (no result: Shh pathway inh)
C[C@H]1CN([C@@H](C)CO)C(=O)Cc2cc(NC(=O)Nc3ccc(F)cc3)ccc2O[C@@H]1CN(C)CC1CCCCC1	NOMO-1 viab 98.7
COc1ccc(NC(=O)N(C)C[C@@H]2Oc3c(NS(=O)(=O)c4cn(C)cn4)cccc3C(=O)N([C@H](C)CO)C[C@H]2C)cc1	none
Cc1ccc2c(=O)c(C(=O)c3ccccc3)coc2c1	NOMO-1 viab 130.3 (no result: Shh pathway inh)
C[C@@H]1CN([C@@H](C)CO)C(=O)Cc2cc(NC(=O)Nc3ccccc3)ccc2O[C@@H]1CN(C)S(=O)(=O)c1ccccc1	none
C[C@@H]1CN([C@H](C)CO)C(=O)c2cc(NC(=O)Cc3cn(C)c4ccccc34)ccc2O[C@H]1CN(C)Cc1ccc2c(c1)OCO2	none (no result: Shh pathway inh)
C[C@H](CO)N1C[C@H](C)[C@@H](CN(C)C(=O)Nc2ccc(F)cc2)Oc2c(NC(=O)Nc3cccc4ccccc34)cccc2C1=O	none
CC(C)NC(=O)Nc1cccc2c1O[C@@H](CN(C)C)[C@@H](C)CN([C@H](C)CO)C2=O	none
O=C(CC1(O)C(=O)N(Cc2ccccc2)c2ccc(Cl)cc21)c1ccc2c(c1)OCCO2 (configuration not stated)	none (no result: Shh pathway inh)
C=C[C@@]12COC(=O)C(=C)C1[C@@H](O)[C@H](C(=C)C(=O)OC)[C@@H](OC(=O)C(=C)CO)C2 (some centres not stated)	NOMO-1 viab 116
COc1ccc(/C=C/C(=O)O[C@@H]2[C@@H](O)[C@H](C)O[C@@H](O[C@H]3[C@@H]4C=CO[C@@H](O[C@H]5O[C@@H](CO)[C@H](O)[C@@H](O)[C@@H]5O)[C@@H]4[C@@]4(CO)O[C@@H]34)[C@@H]2OC(C)=O)cc1	none
C[C@H]1CN([C@@H](C)CO)C(=O)c2cccc(NS(=O)(=O)c3ccccc3)c2O[C@H]1CN(C)Cc1ccc(C(F)(F)F)cc1	none
C[C@H](CO)N1C[C@H](C)[C@H](CN(C)C(=O)Nc2ccc(C(F)(F)F)cc2)Oc2ccc(NC(=O)Nc3ccc(F)cc3)cc2C1=O	NOMO-1 viab 104
